Data as given in PubChem BioAssay AID488835 (Broad Institute, 2010).
The campaign covered roughly 1,400 compounds. About 140 (10%) were called active.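 Rule for the calls: active = Half-maximal inhibitory dose from the fit at or below ten times the top valid tested dose; inconclusive = Invalid fit, or flat curve showing 30 to 70% inhibition; inactive = the rest.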 Not all results are given here. Potency and affinity values are given separately.

Each molecule was assayed against Lysine-specific demethylase 4C (Homo sapiens) (UniProt Q9H3R0) (assay: GASC-1 (JMJD2C) histone demethylase inhibitors, dose response, biochemical, DELFIA europium, cherry-picked samples (AID 488835;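 note: signal is the H3K9me2 demethylation product detected by a dimethyl-specific antibody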)). Conditions: GST-JMJD2C(1-420), H3K9me3 demethylation; series mostly up to 6 µM; activity change, negative = inhibition: at the top concentration.
Chain of Lysine-specific demethylase 4C (Homo sapiens) (Q9H3R0 1-420 limits assumed): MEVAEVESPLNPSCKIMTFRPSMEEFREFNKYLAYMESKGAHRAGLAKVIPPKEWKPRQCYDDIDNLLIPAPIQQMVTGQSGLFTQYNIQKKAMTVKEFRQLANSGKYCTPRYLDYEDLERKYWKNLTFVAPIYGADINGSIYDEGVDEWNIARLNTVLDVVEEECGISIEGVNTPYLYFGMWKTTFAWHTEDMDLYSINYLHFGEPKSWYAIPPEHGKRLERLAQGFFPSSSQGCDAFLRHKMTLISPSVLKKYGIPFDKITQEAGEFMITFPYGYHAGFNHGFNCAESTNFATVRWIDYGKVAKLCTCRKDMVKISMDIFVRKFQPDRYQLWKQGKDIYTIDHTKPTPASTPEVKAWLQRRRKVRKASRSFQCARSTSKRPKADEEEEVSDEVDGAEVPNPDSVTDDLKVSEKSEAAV

Activity change, negative = inhibition, inactive:
O=C(N/N=C/c1nn(-c2ccccc2)cc1-c1ccccc1)c1ccncc1 0.372%
CCCC(=O)Nc1ccc(C(=O)NCC2CCCO2)cc1 (stereo unspecified) 3.13%
CS(=O)(=O)N(CCc1ccccc1)CC(=O)NCC1CCCO1 (stereo unspecified) 4.93%
Cc1cc(C)n(-c2nnc(C)n2/N=C/c2ccco2)n1 -0.704%
O=C(O)c1cc2cc(Cl)ccc2oc1=O -0.508%
O=C(CSc1nc2ccccc2c(=O)n1Cc1ccccc1)NCc1ccco1 -2.03%
CCOC(=O)Cn1c(=O)cnc2ccccc21 5.57%
O=[N+]([O-])c1ccccc1/C=C/C=N/n1c(-c2ccc(Cl)cc2)n[nH]c1=S -7.26%
CC(C)(C)n1ncc2c(=O)n(Cc3ccccc3Br)cnc21 -1.56%
O=C(OCC(=O)N1CCCC1)c1ccc(S(=O)(=O)Nc2ccccc2)cc1 -1.48%
CCN(CC)c1ccc(C(=O)OCC(=O)N2CCCC2)cc1 8.43%
C[C@H](CO)N1C[C@H](C)[C@@H](CN(C)C(=O)NC2CCCCC2)Oc2c(NC(=O)c3ccncc3)cccc2C1=O -0.139%
CCC(=O)N1c2ccc(S(=O)(=O)CCC(=O)NCCC3=CCCCC3)cc2CC1C (stereo unspecified) -5.61%
Brc1ccc(-c2csc(N3CCc4ccccc4C3)n2)cc1 -8.29%
O=C(N/N=C/c1ccc([N+](=O)[O-])o1)c1cn(-c2ccccc2)nc1-c1ccc(F)cc1 -0.632%
COc1ccc(-n2c(C)cc(/C=N/Nc3nnc(C)n3N)c2C)cc1 -7.05%
Cc1cccc(C)c1NC(=S)NN(Cc1ccccc1)c1ccccc1 9.61%
CCN(CC)CCCOc1ccc(C)cc1Br -1.23%
O=C(C1CCC1)N(CCc1ccccc1)Cc1nc2ccccc2c(=O)[nH]1 2.65%
O=C(Nc1ccc(Cl)cc1)N1CCN(c2ccccc2)CC1 5.66%
COc1ccc(NC(=S)N2CCC(C(=O)N3CCCCCC3)CC2)cc1 6.3%
COc1ccc(C(C(C(=O)c2ccco2)N2CCOCC2)N2CCOCC2)cc1 (stereo unspecified) 5.71%
CCN1C(=O)C(C(=O)Nc2ccc(OC)cc2)C2CC1(C)Oc1ccccc12 (stereo unspecified) 4.42%
COc1ccc(CC(=O)Nc2ccc(S(=O)(=O)N(C)C)cc2)cc1OC 2.27%
Cc1onc(-c2c(F)cccc2Cl)c1C(=O)N1CCN(S(C)(=O)=O)CC1 12.7%
N/C(=N\OC(=O)COc1cc(Cl)c(Cl)cc1Cl)c1ccncc1 -1.87%
C=CCNC(=S)Nc1ccc(N2CCOCC2)c(S(=O)(=O)Nc2ccccc2Cl)c1 3.98%
CN(C)S(=O)(=O)c1cccc(NC(=S)NCc2ccc3c(c2)OCO3)c1 1.74%
COc1ccc(S(=O)(=O)N2CCC(C(=O)N3CCc4ccccc4C3)CC2)cc1 4.71%
O=C(NCc1cccc(F)c1)C1CCN(S(=O)(=O)Cc2ccccc2)CC1 -2.41%
COc1ccc(C2CC(=O)C=C(NNS(=O)(=O)c3ccc(C)cc3)C2)cc1 (stereo unspecified) 0.334%
COCCn1nnnc1C(C(C)C)N1CCCC(C)C1 (stereo unspecified) -1.09%
CCc1ccc(S(=O)(=O)Nc2nnc(N)s2)cc1 6.79%
COc1ccc(NS(=O)(=O)c2cccc(C(=O)OCC(=O)Nc3cc(C)on3)c2)cc1 2.59%
O=C(NCCNc1ccc([N+](=O)[O-])cc1C(F)(F)F)c1ccccc1 5.47%
COC(=O)COc1ccc(S(=O)(=O)N2CCOCC2)cc1C 5.36%
COc1ccccc1C(c1nnnn1Cc1ccccc1)N1CCN(C2CCCC2)CC1 (stereo unspecified) -4.86%
C/C=C(\C)c1nnc(NC(=O)C(C)C)s1 9.8%
CCOC(=O)N1CCN(C(=S)NC(=O)c2ccc(F)cc2)CC1 -2.89%
COc1ccc(-c2nn(-c3ccccc3)cc2CNC(C)Cn2cncn2)c(F)c1 (stereo unspecified) -4.46%
CCOc1ccc(N2CC(C(=O)Nc3nnc(Cc4ccc(OC)cc4)s3)CC2=O)cc1 (stereo unspecified) 4.76%
CCCCN1CC[C@H]2C=CC[C@@H](C(=O)Nc3ccc(OC)cc3)[C@H]2C1=O 8.42%
O=S(=O)(Nc1ccccc1)c1ccc(NS(=O)(=O)c2c(F)cccc2F)cc1 -0.423%
C[C@H](CO)N1C[C@H](C)[C@@H](CN(C)C(=O)Nc2ccc(C(F)(F)F)cc2)Oc2c(NC(=O)Nc3ccc4c(c3)OCO4)cccc2C1=O 3.68%
COc1cc(/C=N/N2C(=O)C3C4c5ccccc5C(c5ccccc54)C3C2=O)ccc1O (stereo unspecified) -0.389%
COc1ccc(/C=N/Nc2ncnc(Cl)c2N)cc1OC -1.24%
COc1cc(/C=N/Nc2ccccc2)ccc1OC(=O)c1cccs1 -0.0417%
O=C(O)CCCC(=O)Nc1ccc(C(=O)NCc2cccnc2)cc1 3.5%
N#CCN1CCC(c2cc(-c3ccco3)n[nH]2)CC1 -1.55% [at 1.6 µM]
CS(=O)(=O)N(CC(=O)O)c1cc(Cl)cc(Cl)c1 -2.49%
COc1ccc(N2CCN(C(=O)CSc3nnc(-c4ccco4)n3C)CC2)cc1 4.94%
C[C@H](CO)N1C[C@H](C)[C@@H](CN(C)C(=O)Nc2ccccc2)Oc2c(NC(=O)c3ccncc3)cccc2C1=O 5.62%
Cc1cccc2sc(NNC(=O)c3cc(=O)c4ccccc4o3)nc12 -7.12%
CN1N=C(C(F)(F)F)CC1=O -2.45%
CSC1=NCCN1C(=O)c1cccc(C(F)(F)F)c1 -2.7%
Cn1c(=O)c(-c2ccccc2)nn2c3ccccc3nc12 7.46%
Cc1ccc(Nc2c(-c3ccccn3)nc3cc(C)ccn23)cc1 6.6%
CCOC(=O)N1CCC2(CC1)C(C#N)=C(N)OC1=C2C(=O)CC(C)(C)C1 4.68%
C[C@H](CO)N1C[C@H](C)[C@@H](CN(C)Cc2ccc(C(=O)O)cc2)Oc2c(NC(=O)c3ccncc3)cccc2C1=O 7.09%
O=C(O)Cn1cc(/C=C2/SC(=O)N(CC(=O)N3CCCCCC3)C2=O)c2ccccc21 2.27%
O=C(O)CCC(=O)Nc1nc2nc(-c3ccccc3)cc(-c3ccccc3)n2n1 0.643%
CCN(C[C@H]1N[C@@](C)(C(=O)OC)[C@H]2C(=O)N(Cc3ccccc3)C(=O)[C@@H]12)C(=O)Nc1ccc(F)cc1 -4.19%
Cc1cc(N2C(=O)C(=O)/C(=C(/O)c3ccc(F)cc3)C2c2cccc(Br)c2)no1 (stereo unspecified) 2.06%
COc1cccc(/C=C/C(=O)NCCc2ccc(OC)c(OC)c2)c1 -4.6%
CCc1ccc(-c2cc(C)no2)cc1S(=O)(=O)NCCc1ccc(OC)c(OC)c1 7.44%
Cc1ccccc1NS(=O)(=O)c1ccc(C(=O)NCC(c2ccco2)N(C)C)cc1 (stereo unspecified) -0.352%
